# Experimental data as given in PubChem BioAssay (NCATS).
# Inconclusive results are not listed. Values without a mark were called inactive. The call rests on the fitted dose curve; in most records, active means well fitted inhibition curve with a large enough effect; inconclusive means small, poorly fitted or top-dose-only effect; inactive means flat fitted curve, though single readings scatter. Peptide text beside a SMILES is read from it.
# Target: Aldehyde dehydrogenase, mitochondrial (Homo sapiens) (UniProt P05091)
# Experiment: qHTS for Inhibitors of the Aldehyde Dehydrogenase Family (ALDH2) Primary screen (AID 2061308);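 further: plate controls were vehicle for no effect and reference inhibitor for full effect; nearly all actives have a fitted effect of over 55% in size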
# Details: ALDH2 enzyme inhibition qHTS, 1536-well; series mostly up to 56 µM; activity change, negative = inhibition: at the top concentration
row,SMILES,"activity change, negative = inhibition"
1,CCCC1=CC2=C(CO1)C(=O)C(C)(OC(=O)c1c(C)cc(OC)cc1O)C(O)C2 (stereo not given),-10.6% [at 28 µM]
2,CC1CCC2(C=O)C(CO)=CCCC2C1(C)CC(=O)O (stereo not given),-12.7%
3,CO[C@@H]1[C@H](O)CCC2(CO2)[C@H]1[C@@]1(C)O[C@@H]1CC=C(C)C (stereo not given in full),19.2%
4,CC(O)C/C=C/C=C/C(=O)OC1C=C2COC(=O)C2(O)C2(C)CCCC(C)(C)C12 (stereo not given),-9.27%
5,CCc1c(-c2ccccc2)c(-c2ccccc2)nn1-c1ccccc1-c1cccc(OCC(=O)O)c1,1.2%
6,C=C1C(=O)O[C@@H]2/C=C(\CO)CC/C=C(/C=O)C[C@H](O)[C@@H]12,-4.22%
7,CC(=O)NC(CCC(=O)O)C(=O)NCCc1ccc(O)cc1 (stereo not given),-4.83%
8,CC(C)c1ccc2c(c1)C(=O)CC1[C@@](C)(C(=O)O)CCC[C@]21C (stereo not given in full),-18.5%
9,O=C1C=CC2OC(c3ccccc3)C(O)C2O1 (stereo not given),-0.532%
10,O=C1Nc2ccc(O)cc2O[C@H]1O[C@@H]1O[C@H](CO)[C@@H](O)[C@H](O)[C@H]1O,0.138%
11,C[C@@H]1C[C@H](O[C@@H]2O[C@H](CO[C@@H]3OC[C@](O)(CO)[C@H]3O)[C@@H](O)[C@H](O)[C@H]2O)CC(C)(C)[C@H]1/C=C/[C@@H](C)O,-2.52% [at 28 µM]
12,C=C1CCC2C(C)(C)CC(O)CC2(C)C1CCC(C)CCOC(=O)CCC(=O)O (stereo not given),-19.1% [at 28 µM]
13,C=C[C@](C)(CC/C=C(\C)C(=O)O)O[C@@H]1OC[C@H](O)[C@H](O)[C@H]1O,-2.04%
14,COc1cc(C(O)C(CO)Oc2ccc(CCCO[C@@H]3O[C@@H](C)[C@H](O)[C@@H](O)[C@H]3O)cc2OC)ccc1O (stereo not given in full),-5.04% [at 28 µM]
15,C/C=C/C=C/C(=O)O[C@@H]1C=C2COC(=O)[C@]2(O)[C@@]2(C)CCCC(C)(C)[C@H]12,-6.57%
16,Nc1ccc(S(=O)(=O)Nc2nccs2)cc1,-1.26%
17,CC(=O)N1CCN(NC(=O)c2ccc(F)cc2)CC1,-1.68%
18,COC(=O)C1=C2Nc3ccccc3C23CCN2CCCC(C(C)O)(C1)C23 (stereo not given),-7.97%
19,CC1(C)CC[C@]2(C(=O)O[C@@H]3O[C@H](CO)[C@@H](O)[C@H](O)[C@H]3O)CC[C@]3(C)C(=CCC4[C@@]5(C)CC[C@H](O[C@@H]6O[C@H](C(=O)O)[C@@H](O[C@@H]7O[C@H](CO)[C@@H](O)[C@H](O)[C@H]7O)[C@H](O)[C@H]6O[C@@H]6O[C@H](CO)[C@@H](O)[C@H](O)[C@H]6O)C(C)(C)C5CC[C@]43C)C2C1 (stereo not given in full),6.47% [at 16.9 µM]
20,C[C@@H]1O[C@@H](O[C@H]2[C@@H]3C=CO[C@@H](O[C@@H]4O[C@H](CO)[C@@H](O)[C@H](O)[C@H]4O)[C@@H]3[C@@]3(CO)O[C@@H]23)[C@H](O)[C@H](O)[C@H]1OC(=O)/C=C/c1ccc(O)cc1,-5.29% [at 16.9 µM]

row,SMILES,"activity change, negative = inhibition"
1,COc1cc2c(c(OC)c1CC=C(C)C)C[C@H](c1ccc(O)cc1O)CO2,-2.11%
2,CC(=O)O[C@@H]1C[C@H](O)[C@@]23CO[C@H](O)[C@]1(C)C2C[C@@H](O)[C@]1(C)C3C(=O)[C@H](OC(C)=O)[C@@]2(C)[C@H](c3ccoc3)C[C@H]3O[C@]321 (stereo not given in full),-1.38% [at 16.9 µM]
3,CC1(C)CC[C@]2(C(=O)O[C@@H]3O[C@H](CO)[C@@H](O)[C@H](O)[C@H]3O)CC[C@]3(C)C(=CCC4[C@@]5(C)CC[C@H](O[C@@H]6O[C@H](C(=O)O)[C@@H](O[C@@H]7O[C@H](CO)[C@@H](O)[C@H](O)[C@H]7O)[C@H](O)[C@H]6O)C(C)(C)C5CC[C@]43C)C2C1 (stereo not given in full),-1.72% [at 16.9 µM]
4,Nc1nc(O)c(C2=C3C(=Nc4ccccc43)C(=O)NCC2)[nH]1,3.5%
5,CC1(C)CC[C@]2(C(=O)O)CC[C@]3(C)C(=CCC4[C@@]5(C)C[C@@H](O)[C@H](O)[C@@](C)(CO)C5[C@H](O)C[C@]43C)[C@@H]2C1 (stereo not given in full),-9.35% [at 28 µM]
6,CC(O)C(O)/C=C/C=C/C(=O)O[C@@H]1C=C2COC(=O)[C@]2(O)[C@@]2(C)CCCC(C)(C)C12 (stereo not given in full),7.55% [at 28 µM]
7,CC1(C)CC[C@]2(C(=O)O[C@@H]3O[C@H](CO[C@@H]4O[C@H](CO)[C@@H](O)[C@H](O)[C@H]4O[C@@H]4O[C@H](CO)[C@H](O)[C@H](O)[C@H]4O)[C@@H](O)[C@H](O[C@@H]4O[C@H](CO)[C@@H](O)[C@H](O)[C@H]4O)[C@H]3O)CC[C@]3(C)C(=CCC4[C@@]5(C)CC[C@H](O[C@@H]6OC[C@@H](O)[C@H](O)[C@H]6O)[C@@](C)(C(=O)O)C5CC[C@]43C)[C@@H]2C1 (stereo not given in full),6.97% [at 11.2 µM]
8,C=C(C)C1=C[C@@]2(C)C(=CC1=O)CC[C@@H](O)[C@@H]2C,1.62%
9,CC(=O)OC1C(OC(=O)c2ccccc2)C2C(=C(C)CCC2(C)C)C23CCC(C)(C2)C(=O)CC13 (stereo not given),4.74% [at 28 µM]
10,CO[C@@H]1[C@]2(O)C(=O)N3/C=C\C(C)(C)c4[nH]c5ccccc5c4/C=C\3C(=O)N2[C@]23[C@H](CO)C(C)(C)N2c2ccccc2[C@]13O,-9.85% [at 28 µM]
11,CC(C)(O)[C@@H]1CC[C@]2(CO)[C@@H](O)CC[C@](C)(O)[C@H]2[C@@H]1O[C@@H]1O[C@H](CO)[C@@H](O)[C@H](O)[C@H]1O,5.41% [at 28 µM]
12,COC(=O)C1C(c2ccc(O)cc2)C(C(=O)O)C1c1ccc(O)cc1 (stereo not given),-8.23%
13,CC(C)=CCC/C(C)=C/CC/C(C)=C/COC1OC(COC2OCC(OC3OCC(O)C(O)C3O)C(O)C2O)C(O)C(OC2OC(C)C(OC3OC(C)C(OC4OCC(OC5OC(C)C(O)C(O)C5O)C(O)C4O)C(O)C3O)C(O)C2O)C1O (stereo not given),7.18% [at 11.2 µM]
14,Nc1nc(-n2cc(C(=O)O)c(=O)c3cc(F)c(N4CC(O)C4)c(Cl)c32)c(F)cc1F,-2.94%
15,C[C@@H](O)[C@H](N)C(=O)N1CCC[C@H]1C(=O)N1CCC[C@H]1C(=O)N[C@H](C(N)=O)[C@@H](C)O (H-TPPT-NH2),5.09% [at 11.2 µM]
16,C[C@@H]1O[C@@H](O[C@@H]2[C@@H](O)[C@H](O[C@@H]3[C@@H](O)[C@@H](O)[C@H](O[C@H]4[C@H](OC(=O)[C@]56CCC(C)(C)C[C@H]5C5=CCC7[C@@]8(C)C[C@H](O)[C@H](O[C@@H]9O[C@H](C(=O)O)[C@@H](O)[C@H](O)[C@H]9O)[C@@](C)(CO)C8[C@H](O)C[C@@]7(C)[C@]5(C)CC6)OC[C@H](O)[C@@H]4O)O[C@H]3C)OC[C@H]2O)[C@H](O)[C@H](O)[C@H]1O (stereo not given in full),10.8% [at 11.2 µM]
17,CC1(C)CC[C@]2(C(=O)O)[C@H](O)C[C@]3(C)C(=CCC4[C@@]5(C)CC[C@H](O[C@@H]6O[C@H](CO[C@@H]7OC[C@H](O)[C@H](O)[C@H]7O[C@@H]7OC[C@@H](O)[C@H](O)[C@H]7O)[C@@H](O)[C@H](O)[C@H]6O[C@@H]6O[C@H](CO)[C@@H](O)[C@H](O)[C@H]6O)C(C)(C)C5CC[C@]43C)[C@@H]2C1 (stereo not given in full),9.5% [at 16.9 µM]
18,CO[C@H]1C=C2C(CC[C@H](O[C@@H]3O[C@H](CO)[C@@H](O)[C@@H](O)[C@H]3O)C2(C)C)[C@]2(C)CC[C@]3(C)C([C@H](C)C(O)C(C=C(C)C)O[C@@H]4O[C@H](CO)[C@@H](O)[C@@H](O)[C@H]4O)CC[C@@]3(C)C12 (stereo not given in full),11.6% [at 16.9 µM]
19,C/C(=C/CCC(CO)C1CCC2(C)C3CCC4C(C)(C)C(OC5OC(CO)C(O)C(O)C5O)CC(O)C45CC35CCC12C)COC1OC(CO)C(O)C(O)C1O (stereo not given),0.82% [at 16.9 µM]
20,CC(O)/C=C/C1(O)C(C)C(O[C@@H]2O[C@H](CO)[C@@H](O)[C@H](O)[C@H]2O)C(O)CC1(C)C (stereo not given in full),10% [at 28 µM]
